Measured values published in the supplement of paper PMC4166925.
± gives the standard deviation of the averaged measurements. The full ranking holds about 33,000 sequences; the median of “E-score (dimensionless, -0.5 to 0.5)” is about -0.049, and the highest 2% start at about 0.37. The sample as a whole holds a higher share of the highest values than the screen did.

These sequences were tested on T1, PmTbr T-box DNA-binding domain (GST fusion) (assay: PBM E-score of 8-mer (E-score (dimensionless, -0.5 to 0.5)); Tbr is Tbrain of the sea star Patiria miniata (Pm) or the sea urchin Strongylocentrotus purpuratus (Sp); higher = stronger binding preference). Settings: the construct has about 5 more residues each side.
T1 sequence: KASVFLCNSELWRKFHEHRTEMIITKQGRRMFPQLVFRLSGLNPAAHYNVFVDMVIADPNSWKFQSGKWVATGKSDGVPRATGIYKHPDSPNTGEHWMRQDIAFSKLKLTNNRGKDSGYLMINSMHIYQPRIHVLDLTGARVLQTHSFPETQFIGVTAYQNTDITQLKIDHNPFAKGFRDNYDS
Summary of the method: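 Primer extension turned Universal Agilent oligonucleotide arrays double-stranded. They were incubated with 200 nM protein in PBS (pH 7.5); the protein was a GST-fused Tbr T-box DNA-binding domain expressed in BL21 E. coli at 20 °C and purified on glutathione. Every ungapped 8-mer was scored from the scanned, quantified probe intensities, and the Universal PBM Analysis Suite gave each an enrichment E-score averaged over duplicate arrays.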

Sequence	PBM E-score of 8-mer
AGAGGGTG	0.383 ± 0.011
GAGGAGAA	-0.158 ± 0.088
CGTGTGCA	0.0443 ± 0.011
AGGCTTGG	-0.2 ± 0.011
CTGCTTGC	-0.132 ± 0.025
CGCAGCCA	0.00214 ± 0.11
GTAGGTTA	-0.189 ± 0.025
CTTGACGC	0.27 ± 0.0032
CGCGACAG	0.308 ± 0.014
CTAGCACA	0.327 ± 0.024
GCTAACAC	0.43 ± 0.0048
CTCACCAA	0.211 ± 0.042
ATTAGCGG	0.121 ± 0.025
ATTTCACA	0.426 ± 0.013
AGTGTCGA	0.4188 ± 0.0041
CCGGTGAG	0.0229 ± 0.12
AGCACCGA	-0.00405 ± 0.11
ACCGACAT	0.0334 ± 0.031
CAGGTGCA	0.277 ± 0.021
CCTTGTTA	0.126 ± 0.011
AACACATA	0.373 ± 0.0082
AACCTATT	-0.172 ± 0.056
GTTAAACA	0.00153 ± 0.043
AATGTCAG	0.0135 ± 0.012
CGTATTCC	-0.23 ± 0.036
GTACAGTA	0.0854 ± 0.013

Sequence	PBM E-score of 8-mer
AACCTCTC	-0.0958 ± 0.093
AGTTCACA	0.395 ± 0.0064
AGTGACAC	0.44 ± 0.0087
GTGTGTAA	0.214 ± 0.022
CCAGAGGC	0.0947 ± 0.07
AACACGAT	0.291 ± 0.018
ACTCACAT	-0.0309 ± 0.043
AATGTCAC	0.329 ± 0.034
AGCAGGTA	-0.0669 ± 0.01
ACAGATAC	-0.0952 ± 0.059
ATCCTTCA	-0.143 ± 0.044
CCACCCCC	0.00912 ± 0.024
CAAGCATG	-0.0451 ± 0.032
CAGTGTTA	0.322 ± 0.0036
GTCCAATA	-0.21 ± 0.0092
ACTTGGCA	0.239 ± 0.015
ATATAGCG	0.0197 ± 0.053
CTGACAAC	0.257 ± 0.012
AGGTACCA	-0.0398 ± 0.018
GGGTGGCA	0.322 ± 0.024
CGTGCGCA	0.0827 ± 0.019
ATTGGCAG	0.0761 ± 0.012
ATACCTGC	0.0129 ± 0.047
ATCGCACA	0.3241 ± 0.00047
ACTGTGAT	0.152 ± 0.046
CCAACACG	0.274 ± 0.0077

Sequence	PBM E-score of 8-mer
GTGCGATA	0.4351 ± 0.0025
CACCTCGG	0.426 ± 0.015
AAGTGTAG	0.147 ± 0.012
CAGTGTTC	-0.0572 ± 0.047
AACACATG	0.317 ± 0.013
AGCCATAG	-0.0194 ± 0.015
CGTGAACA	0.321 ± 0.021
GGGTGCCA	0.426 ± 0.011
AGTGTCGC	0.415 ± 0.019
AGTTGTGG	0.122 ± 0.039
CCACAACA	0.203 ± 0.049
CGACTTCC	-0.183 ± 0.002
CAAGTGCC	0.284 ± 0.029
CACCTCCA	0.423 ± 0.0067
AGGGTGAC	0.326 ± 0.031
AAGGGTGG	0.1889 ± 0.001
TTGTCAAA	0.144 ± 0.09
GCGTGCTA	0.261 ± 0.0046
GCGAGAAC	0.375 ± 0.01
TTGTGAAA	0.344 ± 0.027
ACTGTTAC	0.118 ± 0.043
AAACCTAG	0.113 ± 0.032
CGAGGTCA	0.0395 ± 0.11
AACCTCGG	-0.124 ± 0.033
ACGCATTC	0.0134 ± 0.0026
AGTGCCAG	0.2664 ± 0.0016

Sequence	PBM E-score of 8-mer
CGGCAAAC	-0.0247 ± 0.012
AGGCCTGG	-0.293 ± 0.041
GTAGGTAA	-0.141 ± 0.024
CACAGGTA	0.163 ± 0.029
ATCACAGG	0.195 ± 0.099
ACGCGCGC	0.157 ± 0.033
AGTATGCG	-0.0996 ± 0.096
CCCAACAA	0.0135 ± 0.11
AAGAAAAC	-0.0889 ± 0.032
ATGGCACA	0.103 ± 0.0048
AAAAGGTC	-0.0764 ± 0.033
CTGACCAC	0.0865 ± 0.013
GGTGTAAA	0.418 ± 0.0026
GTCGACAA	0.295 ± 0.022
GAGGTGAA	0.294 ± 0.0035
ACTTGTGG	0.196 ± 0.014
ATTAGGGG	-0.208 ± 0.071
CTAAGTGA	0.225 ± 0.032
CTTGCGAA	0.328 ± 0.029
CCAAGGGA	0.0414 ± 0.029
AAAGACCG	-0.149 ± 0.032
GGTCGCAC	0.373 ± 0.018
GAGGGTGC	0.389 ± 0.018
TAGTGTCA	0.395 ± 0.027
AGATGCTG	-0.149 ± 0.035
CACACCCC	0.416 ± 0.013

Sequence	PBM E-score of 8-mer
TCAAGAAA	-0.17 ± 0.11
TACACCTA	0.371 ± 0.026
CGTACTGA	-0.105 ± 0.017
GCCACTAA	0.153 ± 0.019
GAAGGTAC	-0.214 ± 0.046
GGGGCTGA	-0.1789 ± 0.00037
CTTAACAC	0.434 ± 0.013
CGGGTCAC	0.113 ± 0.024
CACCACAC	0.367 ± 0.018
ATGCGAGA	0.144 ± 0.02
ATCGCAGG	0.0806 ± 0.064
GACACACC	0.287 ± 0.073
GGTGTTAA	0.479 ± 0.0049
ACTGCACG	-0.149 ± 0.031
AACTCAAC	-0.0361 ± 0.029
TGTGTCAA	0.372 ± 0.014
ACTCGAAC	-0.0874 ± 0.031
ACGTGCCG	0.221 ± 0.02
GATGAAGA	-0.134 ± 0.051
AGTTGCGA	0.412 ± 0.0052
GCCACCCA	0.0536 ± 0.024
CCGTGTGA	0.335 ± 0.015
CAGTGTGA	0.3958 ± 0.0034
CTCGCAGA	0.00155 ± 0.054
AGTGTCTA	0.213 ± 0.017
CGCGTGAG	0.282 ± 0.004

Sequence	PBM E-score of 8-mer
TACAACGA	-0.18 ± 0.034
AATCTCAC	0.382 ± 0.0088
ATATGTGA	0.24 ± 0.064
ACGTGTTA	0.442 ± 0.015
ACCTGTGC	0.0647 ± 0.0069
ACACCTAA	0.463 ± 0.0018
CCACGTAC	0.0376 ± 0.016
ACCAGGTG	0.369 ± 0.028
ACACGTAG	0.206 ± 0.0044
TAGTGTAA	0.185 ± 0.072
AGTTCTTC	-0.293 ± 0.02
CTCCCCAA	-0.12 ± 0.0034
TATAGCAA	-0.0376 ± 0.033
CCGGCCCC	-0.24 ± 0.058
ACACACCG	0.125 ± 0.027
ACCGTCGT	0.162 ± 0.045
AACAGCCC	-0.015 ± 0.027
CGTATGCA	-0.0979 ± 0.032
ACACTTAA	0.362 ± 0.031
AACTTAAT	-0.0144 ± 0.063
GGCGAATA	0.0105 ± 0.026
ACTACGTA	-0.156 ± 0.012
ACAGTGTA	0.0105 ± 0.032
ATTGACAA	0.304 ± 0.043
CTTTCGCA	0.411 ± 0.015
CGTGTCAA	0.4335 ± 0.00096

Sequence	PBM E-score of 8-mer
GTGTGACA	0.4709 ± 0.0035
GATACAGC	-0.197 ± 0.018
TGCGACAA	0.296 ± 0.013
GACCTGAC	-0.0852 ± 0.017
CATTGGGG	-0.0156 ± 0.035
AAGGTGGC	0.383 ± 0.021
GTCAACAA	0.293 ± 0.013
TGAGCAAA	0.0705 ± 0.069
CCTTCGGA	-0.0659 ± 0.042
TGTGAAAA	0.38 ± 0.057
CGGTGCCA	0.195 ± 0.0034
AAGTGCGG	0.247 ± 0.0065
CCTAGCAC	0.3709 ± 0.0033
ATCACATC	0.195 ± 0.058
AGGTGGTG	0.385 ± 0.042
GGCGAACA	0.0467 ± 0.018
AGAGGTGC	0.411 ± 0.0084
ACCACCCC	0.191 ± 0.072
ATTCACGC	0.4258 ± 0.0014
AGTGGCAC	0.334 ± 0.008
